In PubChem BioAssay (Tox21):
Records with an inconclusive call do not appear. Calls of active or inactive are those of the source. The call rests on the fitted dose curve; in most records, active means well fitted cell-killing curve with a large enough effect in the repeat runs; inconclusive means weak or mixed curves, or effect the other way; inactive means no such curve, though single readings can be large or run the other way.

test: qHTS assay to identify small molecule antagonists of the peroxisome proliferator-activated receptor gamma (PPARg) signaling pathway - cell viability counter screen (AID 743194); conditions: PPARg-bla HEK293H viability, CellTiter-Glo luminescence, 17 h, co-treated with 50 nM rosiglitazone; series mostly up to 62.6 µM; activity change, negative = cytotoxicity: at the top concentration; further: nearly all actives have a fitted effect of over 55% in size
Source text: U.S. Tox21 Program National Center for Advancing Translational Sciences [NCATS] NIH Chemical Genomics Center [NCGC] U.S. Environmental Protection Agency [EPA] National Institutes of Environmental Health Sciences [NIEHS] National Toxicology Program [NTP] U.S. Food and Drug Administration [FDA] Tox21 Assay Overview: The peroxisome proliferator-activated receptors (PPARs) are lipid-activated transcription factors of the nuclear receptor superfamily with three distinct subtypes namely PPAR alpha, PPAR delta (also called PPAR beta) and PPAR gamma (PPARg). All these subtypes heterodimerize with Retinoid X receptor (RXR) and these heterodimers regulate transcription of various genes. PPAR-gamma receptor (glitazone receptor) is involved in the regulation of glucose and lipid metabolism. To identify the compounds that activate PPAR-gamma signaling, GeneBLAzer PPAR gamma UAS-bla HEK293H cell line (Invitrogen, Carlsbad, CA, USA) containing a beta-lactamase reporter gene under the control of an Upstream Activator Sequence (UAS) was used to screen the Tox21 compound library. The cytotoxicity of the Tox21 compound library against the PPARg-bla cell line was tested in parallel by measuring the cell viability using CellTiter-Glo assay in the same wells.
Tox21 Assay Protocol Summary: PPARg-bla cells were dispensed at 3000 cells/5uL/well in 1536-well black wall/clear bottom plates using a Multidrop Combi (Thermo Fisher Scientific, Waltham, MA) dispenser. After the assay plates were incubated at 37 C and 5% CO2 for 5 h, 23 nL of compounds dissolved in DMSO, positive controls or DMSO only was transferred to the assay plate by a Pintool station (Kalypsys, San Diego, CA), followed by addition of 1ul Rosiglitazone (50 nM, final concentration in the wells). The assay plates were incubated at 37 C for 17 h, and then 1 uL of LiveBLAzerTM B/G FRET substrate was added using a Bioraptr Flying Reagent Dispenser (FRD) workstation (Beckman Coulter, Indianapolis, IN, USA). The assay plates were incubated at room temperature for 1 h and fluorescence intensity was measured by an Envision plate reader (PerkinElmer, Shelton, CT). For cell viability readout that measures cytotoxicity, 4 ul/well of CellTiter-Glo reagent was added into the assay plates using a Flying Reagent Dispenser. After 30 min incubation at room temperature, the luminescence intensity in the plates was measured using a ViewLux plate reader (PerkinElmer).
On the % scale 0 is the no-effect control and ±100 the full control effect; potency means the concentration at half of the fitted maximal effect.

Structure (SMILES)	activity change, negative = cytotoxicity	Potency
C[C@@]12CCC[C@H]1[C@@H]1CC[C@H]3C[C@@H](O)CC[C@]3(C)[C@H]1CC2	8.98% (inactive)	
O=C1c2ccccc2C(=O)C1c1ccc(Br)cc1	-24.5% (inactive)	
CN1C(C(=O)Nc2ccccn2)=C(O)c2sccc2S1(=O)=O	-17.4% (inactive)	
CCC(OCCCOC)OC(C)=O (stereo not given)	17.6% [at 81.1 µM] (inactive)	
CCC1NC(=O)c2cc(S(N)(=O)=O)c(Cl)cc2N1 (stereo not given)	-5.52% (inactive)	
COc1cc(C(=O)NCCCCCC(=O)O)cc(OC)c1OC	14% (inactive)	
CC(=O)Nc1cc(S(=O)(=O)O)cc2cc(S(=O)(=O)O)c(N=Nc3ccccc3)c(O)c12	-0.956% (inactive)	
CC(=O)Oc1ccc([N+](=O)[O-])cc1CCl	2.5% (inactive)	
CC(CCC(=O)O)C(=O)O (stereo not given)	3.29% (inactive)	
CN(C(=O)CN(CCO)CC(=O)N(C)C(C)(C)Cc1ccccc1)C(C)(C)Cc1ccccc1	-18.4% (inactive)	
CC1CC(OC(=O)C(O)c2ccccc2)CC(C)(C)N1C (stereo not given)	-19.2% (inactive)	
CCCCCCCCCCC(=O)O	-6% [at 81.1 µM] (inactive)	
Cc1ccc(CO)cc1	7.04% [at 81.1 µM] (inactive)	
C[C@H]1C[C@H](O)c2ccsc2S1(=O)=O	19.3% (inactive)	
Cc1ccc(C(C)(C)O)cc1	6.18% (inactive)	
O=C(/C=C/c1ccccc1)OCCc1ccccc1	8.96% (inactive)	
CCOC(C)=O	0.868% [at 81.1 µM] (inactive)	
CC1(C)S[C@@H]2[C@H](NC(=O)C(c3ccccc3)S(=O)(=O)O)C(=O)N2[C@H]1C(=O)O (stereo not given in full)	2.44% (inactive)	
CCCC(=O)C(=O)O	-3.55% (inactive)	
C=C(C)C(=O)OCCCCCCCCCCCCC	-3.93% (inactive)	

Structure (SMILES)	activity change, negative = cytotoxicity	Potency
O=c1cc(-c2ccccc2)oc2ccc3ccccc3c12		19.5 µM (active)
CCOC(=O)c1ccc(OCCN2C[C@H](O)[C@@H](O)[C@H](O)[C@H]2CO)cc1	15.1% (inactive)	
CCOc1ccc(Cc2nccc3cc(OCC)c(OCC)cc23)cc1OCC	-8.13% (inactive)	
CC(=O)Nc1ccc(C)cc1C	15.5% (inactive)	
CCN(CC)CCNC(=O)COc1ccc(OC)cc1	-2.44% (inactive)	
CC1(C)[C@@H](OC(=O)CCC(=O)O)CC[C@]2(C)[C@H]3C(=O)C=C4[C@@H]5C[C@@](C)(C(=O)O)CC[C@]5(C)CC[C@@]4(C)[C@]3(C)CC[C@@H]12	2.93% (inactive)	
C/C=C\C/C=C/CCCCCCCCOC(C)=O	-4.09% (inactive)	
CC=C(Cl)Cl	-0.0724% (inactive)	
CN1CC(=O)N2[C@H](c3ccc4c(c3)OCO4)c3[nH]c4ccccc4c3C[C@@H]2C1=O	15% (inactive)	
COc1ccccc1N1CCN(CCCCNC(=O)c2ccc(-c3ccc(C(C)=O)cc3)cc2)CC1	-0.637% (inactive)	
CN1C(=O)OC(C)(C)C1=O	8.97% (inactive)	
CN1CCCC(CC2c3ccccc3Sc3ccccc32)C1 (stereo not given)		16.8 µM (active)
COC(=O)CCS	-5.9% (inactive)	
CCOC(=O)OC(C)OC(=O)[C@@H]1N2C(=O)[C@@H](NC(=O)[C@H](N)c3ccccc3)[C@H]2SC1(C)C (stereo not given in full)	22.5% (inactive)	
CC(C)(c1ccccc1)c1ccccc1	-18.6% (inactive)	
c1csc(SSc2cccs2)c1	-1.09% (inactive)	
CC(=O)OCC[N+](C)(C)C	-5.94% (inactive)	
CC(C)(O)c1ccc(CNC(=O)c2cccnc2Oc2ccc3nonc3c2)cc1	-1.9% (inactive)	
CCCC(C(=O)OCCN(CC)CC)(c1ccccc1)c1ccccc1	-14.9% (inactive)	
O=C(O)c1ccc(OCCCOc2ccc(C(=O)O)cc2)cc1	12.1% (inactive)	
